Screening data: PubChem BioAssay, The Scripps Research Institute Molecular Screening Center
FBW7 act: human FBW7 E3 ligase activation, primary screen | Q969H0 | AlphaScreen FBW7–phospho-cyclin E peptide binding, activator screen | normalized activity (activation), % at 26.1 µM | 650,000 compounds, 0.13% hits; in the data active = normalized activity above about 1.9%;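 note: purified mutant Fbw7 with reduced substrate affinity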
GPR151 ag: activates the human receptor GPR151. Q8TDV0. PathHunter beta-arrestin GPR151 cells, luminescence. activation, % at 11.2 µM. 650,000 compounds, 1% hits; in the data active = activation above about 4.9%;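 note: 0% = median of compound wells and 100% = cells with positive control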
TEAD-YAP inh: TEAD-YAP interaction inhibition | HEK-TIYL cells, TEAD-Gal4/YAP UAS-luciferase luminescence | inhibition, % at 9.12 µM | 640,000 compounds, 1.4% hits | AID 1259422; in the data active = inhibition above about 32%;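 note: 0% = median of test compound wells and 100% = reference inhibitor wells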
MITF primary: blocks human microphthalmia-associated transcription factor | AlphaScreen MITF homodimerization, bead proximity signal | inhibition, % at 2.6 µM | 650,000 compounds, 0.91% hits | AID 1259374; in the data active = inhibition above about 50%;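 note: 0% = vehicle wells with protein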
GPR151 conf act: confirmation of human GPR151 activators | shares compounds with GPR151 ag | GPR151 PathHunter beta-arrestin cells, luminescence, 90 min; % of EA-reagent control over plate median | activation, % at 11.2 µM | 6,700 tested, under 10 active;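 active = mean percent activation across replicates above the confirmation screen cutoff of 4.91%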
GPR119 ag: counter-screen for GPR151 activators: effect on human GPR119; shares compounds with GPR151 ag; GPR119 PathHunter beta-arrestin cells, luminescence, 90 min; 0 = compound-well median, 100 = enzyme-acceptor control; activation, % at 11.2 µM; 6,700 compounds, 0.3% hits; AID 1508611;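 active = mean percent activation in the counterscreen above 29.09%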;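 note: counterscreen on off-target GPR119 to flag nonselective hits from the GPR151 activator screen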
Target sequence (Q8TDV5 whole entry, looked up): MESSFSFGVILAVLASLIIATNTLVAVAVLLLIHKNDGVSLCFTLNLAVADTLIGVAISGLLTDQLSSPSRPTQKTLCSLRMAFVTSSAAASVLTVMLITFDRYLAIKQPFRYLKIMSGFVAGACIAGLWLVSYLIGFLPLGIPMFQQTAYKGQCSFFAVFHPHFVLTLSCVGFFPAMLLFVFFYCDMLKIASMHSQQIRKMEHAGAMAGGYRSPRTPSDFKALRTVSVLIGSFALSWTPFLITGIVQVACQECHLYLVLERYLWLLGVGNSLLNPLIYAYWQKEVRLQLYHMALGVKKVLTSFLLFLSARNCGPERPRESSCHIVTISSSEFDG
* = called active by the depositor; . = no result shown; ! = not active in a repeat. Hits are enriched below; roughly 3.4% of the tested compounds scored in any of these assays.

SMILES | FBW7 act | GPR151 ag | TEAD-YAP inh | MITF primary | GPR151 conf act | GPR119 ag
COc1ccc(-n2nc3ccc(NC(=O)c4ncn[nH]4)cc3n2)cc1Cl | 0.0 | 5.0* | -0.5 | 9.3 | -0.3 | -2.0
COc1ccc(-c2noc(N3CCN(c4ccc(C)cc4)C(C)C3)n2)cc1 (centres undefined) | 0.0 | 5.0* | 1.3 | 1.4 | -0.9 | -1.9
COc1ccc(S(=O)(=O)Nc2ccccc2SC)cc1Br | 1.0 | 5.7* | -2.6 | 15.8 | -0.5 | 4.3
CSc1cccc(NC(=O)C2C3C=CC4(O3)C2C(=O)N(C(C)C)C4C(=O)NC2CCCC(C)C2C)c1 (centres undefined) | 0.0 | 5.8* | 3.7 | 7.9 | 0.6 | -0.9
CC1CC(C)(C)NC(=S)N1CCC(=O)NCc1ccco1 (centres undefined) | -0.1 | -0.9 | -8.0 | 12.3 | . | .
O=C(Nc1ccc2nsnc2c1)N1CCCCCC1 | -0.1 | 6.1* | -41.6 | -9.0 | -0.5 | -3.8
O=C1c2cccc3cc([N+](=O)[O-])cc(c23)C(=O)N1/N=C/c1cccc(Cl)c1 | -0.1 | 3.5 | 0.2 | 1.1 | . | .
CCn1cc(CN2CCC(Oc3ccc(C(=O)N4CCCCC4)cc3)CC2)c(C)n1 | 0.1 | -0.2 | -0.3 | 17.4 | . | .
Cc1c(C(=O)N2CCN(c3ccccc3Cl)CC2)nnn1-c1nc2c(s1)CCCC2 | 0.1 | 9.4* | 1.2 | -6.0 | 1.0 | -3.4
CCOC(=O)c1c(C)[nH]c(NC(=O)Nc2ccc(OCC)cc2)c1C | -0.2 | 6.0* | 3.5 | -6.3 | 0.6 | 3.8
COc1cc(Nc2nc(SCC(=O)c3ccccc3)nc3ccccc23)cc(OC)c1 | -0.1 | 6.9* | 3.6 | -2.9 | 1.3 | 16.3
CCN1CCN(Cc2ccc(OC)c(OCc3ccccc3)c2)CC1 | 0.0 | -1.0 | 0.2 | 12.5 | . | .
COc1ccc(C(=O)OCCCOC(=O)c2ccc(OC)cc2OC)c(OC)c1 | 0.3 | 5.9* | -21.0 | 24.1 | 1.4 | 7.6
CC[n+]1c(/C=C2\Sc3ccc(C)cc3N2CCO)ccc2ccccc21 | -0.3 | 5.4* | 79.8* | 18.6 | 1.9 | 7.5
C=CCNc1nc(-c2ccc(OC)c3ccccc23)cs1 | 0.0 | 5.4* | 0.2 | 16.3 | -0.1 | -4.0
CS(=O)(=O)N(CC(=O)NC1CC1)c1ccc(F)c(Cl)c1 | 0.0 | 5.6* | 1.0 | -4.6 | 1.4 | 16.3
Cc1cccc2nc(Cn3ccccc3=O)cn12 | 0.0 | 0.0 | -1.3 | 12.7 | . | .
CCc1ccccc1NC(=O)CN(c1ccc2c(c1)OCO2)S(C)(=O)=O | 0.3 | 0.1 | 1.6 | 14.2 | . | .
CC12CC3CC(C1)CC(NC(=O)c1ccc(Cl)cc1Cl)(C3)C2 | 0.0 | 5.0* | -9.0 | 6.2 | -0.1 | -4.9
CC1CC(C)CN(S(=O)(=O)c2cc(Br)cnc2N)C1 (centres undefined) | -0.1 | -1.2 | 4.3 | 1.6 | . | .
Cn1ccnc1CN1CCC(Oc2ccc(C(=O)NCc3ccncc3)cc2)CC1 | 0.3 | 5.2* | 5.5 | -7.9 | 0.3 | 0.6
Cc1ccc(NC(=O)c2cccc(S(=O)(=O)Nc3cccc(C(=O)O)c3)c2)cc1 | 0.0 | 6.4* | 8.0 | -10.8 | -0.9 | -0.9
Clc1cc2c(cc1-c1nc(-c3ccccc3)c(-c3ccccc3)[nH]1)OCO2 | 0.1 | 6.6* | -1.0 | 46.7 | 2.5 | 19.7
CCN(Cc1ccccc1)C(=O)Cn1c(=O)n(-c2ccc(OC)cc2)c(=O)c2ccccc21 | 0.0 | 7.9* | 11.4 | 1.6 | 0.7 | -1.4
O=C(COc1ccc(Cl)cc1Cl)NC1CC2CCC1C2 (centres undefined) | 0.5 | 5.3* | -5.8 | -3.7 | -0.4 | 8.8
SMILES | FBW7 act | GPR151 ag | TEAD-YAP inh | MITF primary | GPR151 conf act | GPR119 ag
Cc1nn(-c2ccccn2)c2c1C(=O)CC(C)(C)C2Br (centres undefined) | 0.0 | 5.8* | 3.5 | 16.0 | -1.4 | -8.4
CCOC(=O)C1CCN(c2c(N3CCN(c4cccc(Cl)c4)CC3)c(=O)c2=O)CC1 | 0.1 | 5.2* | -5.1 | 3.0 | -0.9 | -16.0
COc1cccc(OCCn2cncn2)c1 | 0.6 | -1.3 | 4.4 | 11.2 | . | .
COc1ccc(C)cc1NC(=O)Cc1c(C(=O)O)n(C)c2ccccc12 | 0.0 | 0.7 | 5.3 | 18.5 | . | .
COc1ccc(CCNc2cc(N3CCCC3)ccc2[N+](=O)[O-])cc1OC | -0.2 | -0.8 | -5.2 | 3.4 | . | .
O=C(C1c2ccccc2C(=O)N2CCc3ccccc3C12)N1CCN(C2CCCCC2)CC1 (centres undefined) | -0.1 | 11.9* | 3.5 | -1.5 | -0.5 | -3.3
Oc1ccc(C(c2ccc(O)cc2)c2ccc(F)cc2)cc1 | -0.1 | 7.7* | 7.4 | 5.9 | -0.5 | 20.3
Cc1ccc(-c2n[nH]c(=S)n2/N=C\c2ccc(O)c(O)c2)cc1 | -0.3 | -0.2 | -10.6 | -66.5 | . | .
COc1ccc2ccccc2c1/C=C1\C(=O)NC(=O)N(c2ccc([N+](=O)[O-])cc2)C1=O | -0.1 | 6.7* | 7.7 | 10.4 | -0.4 | -0.1
Cc1c(=O)n(OCc2ccccc2F)c2ccccc2[n+]1[O-] | 0.2 | 12.0* | 0.9 | -16.6 | 0.3 | -1.3
O=C(COc1ccccc1[N+](=O)[O-])N/N=C/c1ccccc1Cl | 0.1 | 22.2* | -34.6 | -23.6 | 0.0 | 1.9
N#CCN1CCC(c2cc(-c3cccc(C(F)(F)F)c3)n[nH]2)CC1 | -0.1 | 1.2 | -1.2 | -1.2 | . | .
O=C(c1cc(Cl)ccc1[N+](=O)[O-])N1CCN(c2ncccn2)CC1 | 0.2 | 8.3* | 3.2 | 9.8 | 0.6 | -3.6
Cc1ccc2c(c1)CN(CCC(=O)NCc1cccc(F)c1F)CC(C)O2 (centres undefined) | 0.3 | 0.8 | -3.0 | -5.9 | . | .
O=[N+]([O-])c1ccc(N2CCN(Cc3ccoc3)CC2)cc1 | -0.1 | -0.2 | -1.3 | 8.2 | . | .
COc1ccc(-c2cc(-c3ccccc3)c(C#N)c(N)n2)cc1 | 0.3 | -0.7 | 3.6 | -9.4 | . | .
COc1ccc(CNC(=O)c2cc3c(=O)[nH]c4ccccc4c3n2C)c(OC)c1 | 0.5 | 6.4* | -4.9 | 12.0 | -1.1 | -10.6
O=C(CN1C(=O)c2ccccc2C1=O)NCC1COc2ccccc2O1 (centres undefined) | -0.3 | -1.8 | -1.0 | 0.8 | . | .
OCCNCCCCOc1ccc(OCc2ccccc2)cc1 | 0.2 | 6.2* | 6.5 | 5.0 | -0.1 | -17.9
CC(C)NC(=O)c1cccc2nc3ccccc3nc12 | -0.1 | 0.7 | 13.5 | 9.3 | . | .
O=C1NCN(c2ccccc2)C12CCN(CCCC(c1ccc(F)cc1)c1ccc(F)cc1)CC2 | -0.1 | 7.2*! | 4.0 | 19.0 | -0.8 | -11.6
CC(=O)N1CCN(Cc2ccccc2Br)CC1 | -0.2 | 7.9* | -2.9 | 7.5 | 0.6 | 1.3
CC(/C=C/c1ccc(N(C)C)cc1)=C\C(=O)O | 0.0 | -0.1 | 24.4 | 9.1 | . | .
O=C(COc1ccc(Br)cc1)Nc1ccc(Cl)cn1 | 0.0 | 10.6* | -40.4 | 8.5 | 0.2 | 14.4
